In PubChem BioAssay (Tox21) one finds Potency data, which are given here for 28 compounds.

Experiment [1] is described as follows: qHTS assay to identify small molecule antagonists of the estrogen related receptor (ERR) signaling pathway from Tox21 library - cell viability counter screen (AID 1224834). Also: nearly all actives have a fitted effect of over 30% in size. Also: potency is read from the fitted curve at half-maximal effect. In a few lines:
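Cytotoxicity of test substances is gauged in the same ERR cells used for the antagonist screen, after 17.5 h of compound treatment at 37 C, by CellTiter-Fluor fluorescence measured after 30 min.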
In general terms: In qHTS, concentration-response curves come from the screen itself.

The nature of experiment [2]: qHTS assay to identify small molecule agonists of the constitutive androstane receptor (CAR) signaling pathway - cell viability counter screen (AID 1224836). Also: series mostly up to about 92 µM; nearly all actives have a fitted effect of over 45% in size. In a few lines:
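Double-stable HepG2 hepatoma cells (hCAR plus CYP2B6-2.2kb) are treated for 23 h at 37 C with test compounds in 15-point concentration series. PK11195 at 0.75 uM final is co-added. Cell viability is quantified by CellTiter-Fluor.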

Experiment [3] in a line: qHTS assay to identify small molecule antagonists of the constitutive androstane receptor (CAR) signaling pathway - cell viability counter screen (AID 1224837). Also: series mostly up to about 92 µM; nearly all actives have a fitted effect of over 45% in size. The procedure, abridged:
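Multiplexed cytotoxicity read-out for the CAR antagonist screen: double-stable HepG2-CYP2B6-hCAR cells co-treated with 50 nM CITCO (final) and compound over 15 concentrations, incubated 23 hr, then assessed by CellTiter-Fluor fluorescence.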

For experiment [4], the target named is Nuclear receptor subfamily 1 group I member 3 (Homo sapiens) (UniProt Q14994). The experiment in a line: qHTS assay to identify small molecule antagonists of the constitutive androstane receptor (CAR) signaling pathway (AID 1224838). Also: nearly all actives have a fitted effect of over 40% in size. In a few lines:
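Compounds were titrated across 15 concentrations onto HepG2 cells double-stably expressing hCAR and a CYP2B6-2.2kb reporter, together with 50 nM CITCO (final). After 24 h at 37 C, luciferase activity was measured by luminescence.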

Experiment [5] has the same target. The experiment is described as follows: qHTS assay to identify small molecule agonists of the constitutive androstane receptor (CAR) signaling pathway (AID 1224839). Also: nearly all actives have a fitted effect of over 15% in size. Also: potency is read from the fitted curve at half-maximal effect. The procedure, abridged:
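Readout: firefly luciferase luminescence via ONE-Glo. System: HepG2 double-stable for hCAR and CYP2B6-2.2kb. Conditions: 15-point compound titration, PK11195 at 0.75 uM final, 24 h incubation.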

The nature of experiment [6]: qHTS assay to identify small molecule antagonists of the estrogen related receptor signaling pathway with the pleiotropic PPARgamma coactivator (PGC) from Tox21 10K library - cell viability counter screen (AID 1224840; active = well fitted cell-killing curve with a large enough effect in the repeat runs, not every such curve was filed as active; also: nearly all actives have a fitted effect of over 40% in size). In a few lines:
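Step one, plate 2,000 PGC/ERR cells per well; step two, incubate 6 h at 37 C/5% CO2; step three, pin-transfer compounds; step four, incubate 17.5 h; step five, add CellTiter-Fluor and read fluorescence after 30 min.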

The nature of experiment [7]: qHTS assay to identify small molecule antagonists of the estrogen related receptor signaling pathway with the pleiotropic PPARgamma coactivator (PGC) from Tox21 10K library (AID 1224841; call rule not given here; also: actives are mostly falling curves and most rising ones were filed inactive; nearly all actives have a fitted effect of over 50% in size; also: potency is read from the fitted curve at half-maximal effect). The procedure, abridged: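 Antagonism in this quantitative HTS is taken from loss of luciferase signal in PGC/ERR cells. Cells (2,000/well) are treated with compounds in DMSO after a 6 h settling period and read by One-Glo luminescence after 18 h.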

The nature of experiment [8]: qHTS assay to identify small molecule agonists of the estrogen related receptor signaling pathway with the pleiotropic PPARgamma coactivator (PGC) from Tox21 10K library (AID 1224842). Also: nearly all actives have a fitted effect of over 15% in size. Also: potency is read from the fitted curve at half-maximal effect. The procedure, abridged:
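PGC/ERR reporter cell line, 2,000 cells per well, incubated 6 h at 37 C before 23 nL compound in DMSO was added. After 18 h at 37 C, One-Glo luminescence read following 30 min at room temperature.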

The target in experiment [9] is Luciferin 4-monooxygenase (Photinus pyralis) (UniProt P08659). The experiment is described as follows: qHTS assay to identify small molecule inhibitors of firefly luciferase (AID 1224835). Also: nearly all actives have a fitted effect of over 25% in size. Also: potency is read from the fitted curve at half-maximal effect. In a few lines:
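Biochemical qHTS: compounds run as interplate titrations against purified firefly enzyme, with D-luciferin and ATP each at its KM concentration. Light output recorded by CCD imaging.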

Each structure is given as a SMILES string. Results filed as inconclusive are left out. The source made the active and inactive calls. Unless noted, calls follow the shape of the dose curve; as a rule, active = well fitted curve in the direction sought with a large enough effect in the repeat runs; inconclusive = weak or mixed curves; inactive = no such curve, though single readings can be large; an effect the other way counts as inactive or inconclusive.

Chain of Luciferin 4-monooxygenase (Photinus pyralis) (P08659 whole entry, looked up): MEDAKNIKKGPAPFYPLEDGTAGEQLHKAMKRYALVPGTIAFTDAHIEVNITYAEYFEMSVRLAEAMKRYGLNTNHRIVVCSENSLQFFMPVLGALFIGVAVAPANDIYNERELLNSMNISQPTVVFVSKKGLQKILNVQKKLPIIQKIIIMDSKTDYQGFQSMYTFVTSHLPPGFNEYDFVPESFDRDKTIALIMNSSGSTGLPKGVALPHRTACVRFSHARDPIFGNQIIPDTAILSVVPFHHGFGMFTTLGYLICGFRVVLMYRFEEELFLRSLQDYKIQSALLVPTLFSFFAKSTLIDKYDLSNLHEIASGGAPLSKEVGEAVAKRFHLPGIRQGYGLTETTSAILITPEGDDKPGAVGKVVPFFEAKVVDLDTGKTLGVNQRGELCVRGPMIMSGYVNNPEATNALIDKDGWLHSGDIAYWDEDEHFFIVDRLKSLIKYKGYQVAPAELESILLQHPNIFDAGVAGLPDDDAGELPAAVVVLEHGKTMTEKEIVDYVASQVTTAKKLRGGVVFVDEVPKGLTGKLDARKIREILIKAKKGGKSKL
Chain of Nuclear receptor subfamily 1 group I member 3 (Homo sapiens) (Q14994 whole entry, looked up): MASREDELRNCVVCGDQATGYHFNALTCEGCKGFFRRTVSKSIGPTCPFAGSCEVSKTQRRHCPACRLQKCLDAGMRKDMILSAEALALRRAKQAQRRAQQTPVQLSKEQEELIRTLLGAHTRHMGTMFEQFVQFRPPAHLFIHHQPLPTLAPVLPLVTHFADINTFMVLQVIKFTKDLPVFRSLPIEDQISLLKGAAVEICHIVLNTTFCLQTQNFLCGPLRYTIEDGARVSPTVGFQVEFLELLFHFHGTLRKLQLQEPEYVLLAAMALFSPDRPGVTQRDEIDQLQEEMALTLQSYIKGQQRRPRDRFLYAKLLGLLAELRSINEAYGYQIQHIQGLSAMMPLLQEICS

As to `Cc1ccsc1C(=CCCN1CCC[C@@H](C(=O)O)C1)c1sccc1C`, the Potency entry in experiment [1], in [2], in [3], in [4], in experiment [5] and in experiment [6] was “inactive” throughout.

For the compound `CN(C)CC[C@@H](c1ccc(Cl)cc1)c1ccccn1`, the Potency result in [1], in experiment [2], in experiment [3] and in experiment [6] was “inactive” throughout.

Turning to `FC(F)(F)C(Cl)(Cl)Cl`, the Potency entry in experiment [1], in experiment [2], in [3], in [4], in [5] and in experiment [6] was “inactive” throughout.

On to `O=C(O[C@@H](C(=O)O)[C@@H](OC(=O)c1ccccc1)C(=O)O)c1ccccc1`, for which the Potency result in experiment [1], in experiment [2], in experiment [3], in experiment [4], in [5] and in [6] was “inactive” throughout.

For `Cc1c[nH]c(=S)[nH]c1=O`, the Potency result in experiment [1], in experiment [2], in experiment [3], in experiment [4], in experiment [5] and in experiment [6] was “inactive” in each case.

Take `O=C(O)C(=O)Cc1c[nH]c2ccccc12`: the Potency result in [1], in experiment [2], in [3], in experiment [4] and in [6] was “inactive” each time. In addition, the Potency in experiment [5] is 30.6 µM (active).

With `O=C(O)c1cccc(Cl)c1Cl`, the Potency entry in [1], in experiment [2], in experiment [3], in experiment [4], in [5] and in experiment [6] was “inactive” in each case.

As for `O=C1CCC(C2CCCCC2)CC1`, the Potency entry in [1], in experiment [2], in experiment [3], in experiment [4], in experiment [5] and in [6] was “inactive” each time. In addition, the Potency entry in experiment [7] and in [8] was “inactive” each time.

Turning to `CC/C=C\CCOC(=O)CCCCC`, the Potency entry in experiment [1], in [2], in [3], in [4], in [5] and in experiment [6] was “inactive” each time. Further, the Potency entry in experiment [7] and in experiment [8] was “inactive” in each case.

For `CCN(O)CC`, the Potency result in experiment [1], in experiment [2], in experiment [3], in experiment [4], in experiment [5] and in experiment [6] was “inactive” throughout.

Regarding `Cc1ncc(CO)c(CN)c1O`, the Potency entry in experiment [1], in experiment [2], in [3], in experiment [4], in [5] and in experiment [6] was “inactive” throughout. The Potency entry in experiment [7] and in experiment [8] was “inactive” in each case.

Take `OCc1ccccc1O`: the Potency result in [1], in experiment [2], in [3], in [4], in [5] and in [6] was “inactive” each time.

Regarding `Cc1cccc(C)c1NC(=O)CN1CCCCCC1`, the Potency entry in experiment [1], in [2], in experiment [3], in experiment [4], in [5] and in experiment [6] was “inactive” each time. Also, in experiment [7], the Potency entry is “inactive”.

On to `C=CC(C)(O)CC/C=C(\C)CCC=C(C)C` (centres undefined), for which the Potency result in experiment [1], in experiment [2], in [3] and in experiment [6] was “inactive” in each case.

`CCC(=O)c1ccc2c(c1)N(CCCN(C)C)c1ccccc1S2`: the Potency in experiment [1] was 26.6 µM (active). Moreover, the Potency entry in experiment [2], in [3], in experiment [4] and in experiment [5] was “inactive” in each case.

`CC(C)C[C@H](NC(=O)OCC1c2ccccc2-c2ccccc21)C(=O)O`: the Potency result in experiment [1], in experiment [6] and in experiment [7] was “inactive” throughout. In addition, the Potency in experiment [9] is 3.56 µM (active); in experiment [8] it was 15.4 µM (active).

As to `CCOc1ccc(OCC)c(Cl)c1`, the Potency result in experiment [1], in [2], in [3], in experiment [4], in experiment [5] and in [6] was “inactive” throughout. In addition, in [7], the Potency result was “inactive”.

On to `CCN(CC)CCNC(=O)COc1ccc(Cl)cc1`, for which the Potency entry in experiment [1], in experiment [2], in experiment [3], in experiment [4], in experiment [5] and in experiment [6] was “inactive” in each case.

With `CCOC(=O)C(Br)c1ccccc1` (centres undefined), the Potency entry in [1], in experiment [2], in experiment [3], in [4], in experiment [5] and in experiment [6] was “inactive” throughout.

With `COC(C)CCO` (centres undefined), the Potency result in [1], in [2], in experiment [3], in experiment [4], in [5] and in experiment [6] was “inactive” in each case.

As for `CCCCOc1cc(C(=O)NCCN(CC)CC)c2ccccc2n1`, the Potency entry in experiment [9] and in [6] was “inactive” in each case.

On to `CCc1cc2cc(OC)c(OC)cc2c(Cc2ccccc2)n1`, for which the Potency result in experiment [9], in experiment [2], in [4], in [6], in experiment [7] and in experiment [8] was “inactive” in each case.

As to `CCCOCCC`, the Potency result in experiment [2], in experiment [4], in experiment [5] and in [6] was “inactive” throughout.

As to `CCOC(=O)c1ccccc1O`, the Potency entry in experiment [1], in experiment [2], in [3], in experiment [6] and in experiment [7] was “inactive” each time.

For `CCOc1ccccc1N`, the Potency result in [9], in [4], in experiment [6] and in experiment [8] was “inactive” in each case. For the same compound, the Potency in [7] was 15.2 µM (active).

On to `NCCC(O)(P(=O)(O)O)P(=O)(O)O`, for which the Potency result in [1], in experiment [2], in [4], in experiment [5], in [6] and in experiment [7] was “inactive” in each case.

For the compound `Cc1nc(N)nc(N)c1-c1ccc(Cl)c(Cl)c1`, the Potency result in experiment [9], in experiment [2] and in [8] was “inactive” in each case. The Potency in experiment [7] is 0.841 µM (active).

Regarding `CCCCCCCCCCCCOCCOS(=O)(=O)O`, the Potency entry in experiment [2], in experiment [4], in experiment [5], in experiment [6] and in [7] was “inactive” throughout.
